Pf Dd2 inh: qHTS Primary assay for Inhibitors of Plasmodium falciparum Dd2 growth in vitro; P. falciparum Dd2 growth, SYBR Green, 72 h; Potency, µM (series often up to 28.9 µM), for the others: at the highest dose activity, negative = inhibition, hits mostly inhibitors; actives 4.3% (n = 120,000); active means well fitted inhibition curve with a large enough effect;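 further: plate controls were DMSO vehicle for no effect and reference drug for full effect; nearly all actives have a fitted effect of over 65% in size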
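Infected erythrocytes (Dd2, 0.3% parasitemia, 2.5% hematocrit final) are added to compound in RPMI-1640/Albumax II medium, grown 72 h at 37C in low oxygen, then lysed with saponin/Triton-X containing SYBR Green and read by fluorescence.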
An asterisk follows results filed as active; i = inactive; [ ] = another dose, or the depositor's remark. Shown is part of a subset that was picked to be rich in hits. Potency means the concentration at half of the fitted maximal effect.

SMILES	Pf Dd2 inh
CCn1c2c(c(=O)n1Cc1ccccc1)CCN(C(=O)c1cnccn1)C2	29%[44.1 µM]
COc1ccc(CCNc2nc(SCc3ccc(Cl)cc3)nc3ccccc23)cc1OC	-17%
Cc1cn2nc(C(=O)Nc3ccc(C)c(F)c3)cc2c(N(C)Cc2ccccc2)n1	10µM*
Cc1ccc([S+](=O)([O-])N2CCn3c(nnc3-c3ccccc3)C2)cc1	i
O=C1C(N2CCN(Cc3ccc[nH]3)CC2)CCN1Cc1ccccn1 (stereo unspecified)	-17%
CCc1nc(SC)ncc1C(=O)N1CCN(c2cc(Cl)ccc2C)CC1	i
O=C(O)CCC(=O)N[C@H]1CCN2C(=O)c3ccc(Cl)cc3NC(=O)[C@H]12	-12%[44.1 µM]
CC(=O)NCCCC(=O)N1Cc2ccccc2OC2(CCN(C(=O)N(C)C)CC2)C1	-4%
CC1=C(C(N)=O)C(c2ccc(F)cc2)n2nc(-c3ccc(N(C)C)cc3)nc2N1 (stereo unspecified)	10µM*
COc1cc(Cl)ccc1C(=O)NCc1c(C)ncc2c1CCNC2	i
COc1ccccc1OCCNC(=O)CC1=C2CCCCC2NC1=O (stereo unspecified)	-5%
Cc1cccc2nc(C(=O)N3CCC4(CCNCC4)CC3)cn12	2%
O=C(NC[C@H]1OC[C@@H](NCc2ccccn2)[C@@H]1O)c1ccccc1	-20%[44.1 µM]
Cc1cc(Cn2cc3c4c(cccc42)[C@H](CC(C)C)N[C@H](C(=O)NCc2cncn2C)C3)no1	11µM*
Cc1cc(=O)n(CC(=O)Nc2cccc(C#N)c2)c(N2CCOCC2)n1	i
CCCn1nc(C)cc1CN(C)Cc1ccc(=O)n(CC)c1	-15%
CCNC(=O)c1cccnc1OC1CCN(C(=O)c2cccc(OC)c2)C1 (stereo unspecified)	-7%
COC(=O)[C@@H]1Cc2c([nH]c3ccccc23)[C@H]2C[C@@H](NCCCn3ccnc3)C[C@@H](c3cccc(Cl)c3)N21	2.2µM*
COCC(=O)N1CCN(S(=O)(=O)c2ccccc2)[C@@H](C(=O)OC)C1	-3%[44.1 µM]
CCc1ccc(OCCSc2nc(-c3cccc(C)c3)nc3cc(=O)[nH]n23)cc1	i
Cc1cc(NC(=O)C2CCN(c3cc(C(F)(F)F)ncn3)CC2)ccc1Br	-14%
Cc1cccc(C(=O)N2CCC3(CC2)CC(OCC2CC2)CCO3)c1 (stereo unspecified)	12%
CN(C)C(=O)c1cc(-c2ccc(S(C)(=O)=O)cc2)c2cnn(C)c2n1	8%
Cc1noc(-c2ccccc2OC2CCN(S(C)(=O)=O)C2)n1 (stereo unspecified)	1%
COc1ccc(-c2cc3ccc(O)c(CN4CCCC4)c3oc2=O)cc1OC	4µM*
SMILES	Pf Dd2 inh
COc1ccccc1CNC(=O)C1CCc2ncc(-c3ccsc3)n2C1 (stereo unspecified)	i
CO[C@H]1C(=O)N(C(C)C)[C@H]1C1CCN(S(=O)(=O)c2cccc(F)c2)CC1	-13%
CC(C)(C)OC(=O)N1CCC(c2c(C(=O)N3CCCCC3)cnn2-c2cccc(F)c2)CC1	-5%
O=C1CCCCN1CCCC(=O)N1CCOC(CC2CCCCC2)C1 (stereo unspecified)	1%
CCC1=C(C(=O)OC)C(c2ccccc2)N2C(CC(=O)N(C)Cc3ccccc3)=CSC2=N1 (stereo unspecified)	-24%
O=C1N(Cc2cccc(F)c2F)CCCC1(O)CN1CCNCC1 (stereo unspecified)	-2%
CN1CCCCCCN(C(=O)NC2CCCCC2)[C@H]2CCC[C@H]2C1=O	i
Cc1ccc(NC2=C(c3ccc(C(F)(F)F)cc3)C(=O)c3ccccc32)cc1C	0.79µM*
COc1ccc(C(=O)Nc2cnc(-c3ccc(Cl)cc3)nc2)cc1	i
CC(=O)N1CCC([C@@H]2CN(C(=O)c3ccc(C#N)cc3)C[C@H]2CO)CC1	37%
COCCOC1CN(C2CCN(C(=O)NC(C)(C)C)CC2)C12CCCCC2 (stereo unspecified)	-23%
CCOc1ccc(-c2c(C)nn3c(C)c(C(=O)Nc4cccc(Cl)c4C)cnc23)cc1OCC	i
CN1CC2(CCCN(Cc3cc4ccccc4o3)C2)OC1=O (stereo unspecified)	9%
COCC(=O)N[C@H]1CCN(C(=O)COC)[C@H](C(=O)N[C@H](Cc2c[nH]c3ccccc23)C(=O)OC)C1	-2%
COc1cccc(NC(=O)Cn2nc3n(c2=O)CCCC3)c1	-2%
Cc1cc(C)cc(NC(=O)C2CCCN2S(=O)(=O)c2cccc3nsnc23)c1 (stereo unspecified)	3.2µM*
Cc1cnc(C(=O)N2CCCCCCNC(=O)[C@@H]3C[C@@H](C(=O)N4CCc5ccccc5C4)C[C@@H]32)cn1	-16%
COc1cccc(CN2CC(Oc3ccccc3C(=O)NCc3ccccc3)C2)c1	3.5µM*
O=C1NCCCCCCN(Cc2ccncc2)[C@@H]2CN(C(=O)c3cccnc3)CC[C@@H]12	-16%

Screening results (PubChem BioAssay)
